From PubChem BioAssay
Cardiac RTF inh = cardiac RTF calcium sensitivity inhibitors, primary screen, biochemical, IANBD-TnC fluorescence, EC70 calcium; inhibition, % at 7.15 µM; Troponin I, cardiac muscle (Homo sapiens) + Troponin T, cardiac muscle (Homo sapiens) + …; 0.12% of 340,000 active; AID 493244, 2011; IANBD-labeled cardiac RTF, Ca2+ fluorescence;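 active means inhibition above the mean inhibition of all tested compounds plus 3 SD, cut at about 17% in these data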;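 further: assay run at fixed EC70 calcium of 1.6 mM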
Keap1-Nrf2 PPI = Keap1-Nrf2 protein-protein interaction inhibitors, primary screen, biochemical, fluorescence polarization, single point | inhibition, % at 9.4 µM | Kelch-like ECH-associated protein 1 (Homo sapiens), Q14145 | Keap1 Kelch-Nrf2 peptide fluorescence polarization, 1536-well | 0.15% of 340,000 active; in the data active means inhibition above about 12%; inconclusive means no clear call, values can overlap the other calls; inactive means below about 7.3%;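 further: human Keap1 Kelch domain with fluorescein labeled Nrf2 9mer peptide probe; higher means more block of Keap1 binding to Nrf2 peptide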
LANA-H2A inh = blockers of LANA interaction with H2A/H2B – biochemical, FP readout, HTS, primary screen; Protein LANA1 (Human herpesvirus 8 type P (isolate GK18)), Q9QR71; cell-free LANA-H2A/H2B peptide, fluorescence polarization; inhibition, % (test concentration not listed); 0.6% of 320,000 active; in the data active means inhibition mostly above about 10%, no sharp cut-off; inactive means mostly below about 6.7%
eLon inh = inhibitors of E. coli Lon protease, primary screen, biochemical, fluorescence polarization; P0A9M0; purified E. coli Lon protease; inhibition, % at 7.94 µM; 0.42% of 360,000 active; AID 602123, 2011; in the data active means inhibition above about 13%, passing the limit was not always enough
cardiac RTF act = cardiac RTF calcium sensitivity activators, primary screen, biochemical, IANBD-TnC fluorescence, EC20 calcium; IANBD-labeled TnC RTF fluorescence at EC20 calcium; 0% EC20 calcium, 100% full calcium; activation, % at 7.2 µM; 0.24% of 340,000 active; AID 493008, 2010;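 active means activation above the mean over all tested compounds plus 3 SD, cut at about 30% in these data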;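 further: rise in fluorescence read as greater calcium sensitivity of cardiac thin filaments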
LANA DNA inh = inhibitors of KSHV C-LANA binding to DNA, primary screen, biochemical, fluorescence polarization, FAM-LBS DNA, MBP-C-LANA, single point; 0.078% of 340,000 active; inhibition, % at 9 µM; AID 504423, 2011;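 active means highest replicate inhibition at or above 60% at 9 µM, even if other replicates fall short; inactive means all replicates below 60% inhibition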
Large screens that a line does not name were inactive. The list is not random: actives were taken first. Their share in the collection is about 1.3%.

Cc1ccc(CNC(=O)c2cccc3c2C(=O)c2ccc(N4CCCCC4)cc2S3(=O)=O)cc1	cardiac RTF act 65
O=C1c2cccc3cccc(c23)C(=O)N1c1ccc(O)cc1	none
COc1ccc(CC(=O)NCC(=O)N/N=C/c2ccc(C)o2)cc1	none
Cc1cc(C)c(-c2cc(C(=O)Nc3c(C)n(C)n(-c4ccccc4)c3=O)[nH]n2)c(O)c1	none
CCCCC(=O)NCc1ccc2c(c1)cc(C)n2C	none
Cc1ccc(NC(=O)CN(C)C(=O)Cn2ncc(Cl)c(Cl)c2=O)cc1	LANA-H2A inh active
OCCNc1c2ccccc2nc2c(F)c(F)c(F)c(F)c12	none
CN(C)c1ccc(-c2cc([C@H]3[C@@H]4C=CCC[C@@]4(C)C(=O)N3Cc3ccccc3)ccc2F)cc1	LANA-H2A inh 14.4
CCSc1nnc(-c2sc3nnc(-c4ccccc4)c(-c4ccccc4)c3c2N)o1	cardiac RTF act 83
CC(=O)c1cc(NC(=O)c2ccc(C)cc2)c(=O)oc1/C=C/N(C)C	cardiac RTF act 36
O=C(c1ccco1)N1CCN(C(=S)NCc2ccc(F)cc2)CC1	none
COc1ccccc1NC(=O)c1ccc(NC(=O)COC(=O)C2CC2C)cc1 (stereo unspecified)	LANA-H2A inh 19
NC1=NC(c2ccccc2)=NC1(NC(=O)c1ccccc1)C(Cl)Cl (stereo unspecified)	none
C/C(=N\Nc1ccc(Cl)c(C(=O)O)c1)c1ccc(N2CCOCC2)cc1	LANA-H2A inh 10.6
COc1cc(NC(=S)NC(=O)c2cccs2)ccc1NC(=O)C(C)C	LANA-H2A inh 36.5
O=C(NCC(=O)N(c1cccc(F)c1)C(C(=O)NC1CCCC1)c1ccncc1)c1cccs1 (stereo unspecified)	none
C=CCN1C(=O)C(CC(=O)O)S/C1=N/N=C/c1ccc(N(CC)CC)cc1 (stereo unspecified)	none (no result: LANA-H2A inh)
CCOC(=O)C1(Cc2ccccc2C(F)(F)F)CCN(CCCn2cccn2)CC1	LANA-H2A inh 14
O=C1CC2CCCN2C=C1I (stereo unspecified)	none
CN=C1S/C(=C\c2ccc(SC)cc2)C(=O)N1C	none
NC(=O)c1cc2ccccc2oc1=NCc1ccccc1	none
Brc1ccc(C2=CC(c3ccco3)n3nnnc3N2)cc1 (stereo unspecified)	none
O=C(CCCN1C(=O)/C(=C/c2ccco2)SC1=S)Nc1cccc(C(=O)O)c1	none
CNc1ncnc2c1ncn2[C@@H]1O[C@H](CO)[C@@H](O)[C@H]1O	none
CCOc1ccc(N2CC(C(=O)NCCc3c[nH]c4ccc(C)cc34)CC2=O)cc1 (stereo unspecified)	none
O=C(/C=C/c1ccccc1)OCC(=O)c1ccc[nH]1	none
Cc1nnc(NC(=O)C2CC(=O)N(c3ccc4c(c3)OCCO4)C2)s1 (stereo unspecified)	LANA-H2A inh 21
COCCSc1nnc(NC(=O)C(C)(C)C)s1	LANA-H2A inh 43.3
O=C(CCc1nnc(CCC2CCCCC2)o1)NCCn1cccn1	LANA-H2A inh 15.3
Cc1ccc(CNC(=O)CCC2CCCN(C(=O)c3ccc4c(c3)OCO4)C2)o1 (stereo unspecified)	none
O=C(CSC1=NCCS1)NC(NC(=O)CSC1=NCCS1)c1ccccc1	LANA-H2A inh 16
O=C([C@@H]1CCCN1C(=O)c1cccs1)N1CCN(S(=O)(=O)c2cccc(F)c2)CC1	LANA-H2A inh 11
CC(C)n1cc(/C=C/c2cc[n+](C)cc2)c2ccccc21	cardiac RTF act 344.5 (no result: LANA-H2A inh)
